Assay results taken from the supplement of paper PMC11732987, “Enantioselective OTUD7B fragment discovery through chemoproteomics screening and high-throughput optimisation” (Communications Chemistry, 2025).

Legend:
Assay in all cases: log2 ratio of Biotin-Ahx-Ub-VS probe labelling (fragment/DMSO); higher = less target engagement (more negative = stronger competition), active = hit call of the paper (q ≤ 0.05, log2 ratio ≤ -1)
Conditions in all cases: compound concentration: 200 uM; treatment time: 3 h
USP9X = USP9X (UniProt Q93008)
How it was run: (§1)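 Using Biotin-Ahx-Ub-VS at 0.5 µM final for 1 h, DUBs were labelled in HEK293T lysate (495 µg per sample) that had first been treated in triplicate with fragment at 200 µM or vehicle for 3 h. NeutrAvidin enrichment, LysC and trypsin digestion and diaPASEF LC-MS/MS followed. Spectronaut label-free quantities were global-median-normalised. Values are average log2 fragment/vehicle ratios by unpaired t-test, using proteins with ≥2 unique peptides.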

UniProt O00487 = molecular target: UniProt O00487
Sequence of UniProt O00487 (O00487 whole entry): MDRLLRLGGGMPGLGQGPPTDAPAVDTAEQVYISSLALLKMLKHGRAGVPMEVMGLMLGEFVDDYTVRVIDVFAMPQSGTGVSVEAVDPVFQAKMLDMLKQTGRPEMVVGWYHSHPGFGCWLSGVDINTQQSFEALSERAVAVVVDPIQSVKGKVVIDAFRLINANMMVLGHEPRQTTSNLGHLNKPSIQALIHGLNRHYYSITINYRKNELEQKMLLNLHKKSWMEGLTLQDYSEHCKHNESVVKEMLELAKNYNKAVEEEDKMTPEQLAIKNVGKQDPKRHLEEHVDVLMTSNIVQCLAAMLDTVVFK
How it was run: as §1

UniProt O00507 = molecular target: UniProt O00507
Sequence of UniProt O00507 (O00507 whole entry): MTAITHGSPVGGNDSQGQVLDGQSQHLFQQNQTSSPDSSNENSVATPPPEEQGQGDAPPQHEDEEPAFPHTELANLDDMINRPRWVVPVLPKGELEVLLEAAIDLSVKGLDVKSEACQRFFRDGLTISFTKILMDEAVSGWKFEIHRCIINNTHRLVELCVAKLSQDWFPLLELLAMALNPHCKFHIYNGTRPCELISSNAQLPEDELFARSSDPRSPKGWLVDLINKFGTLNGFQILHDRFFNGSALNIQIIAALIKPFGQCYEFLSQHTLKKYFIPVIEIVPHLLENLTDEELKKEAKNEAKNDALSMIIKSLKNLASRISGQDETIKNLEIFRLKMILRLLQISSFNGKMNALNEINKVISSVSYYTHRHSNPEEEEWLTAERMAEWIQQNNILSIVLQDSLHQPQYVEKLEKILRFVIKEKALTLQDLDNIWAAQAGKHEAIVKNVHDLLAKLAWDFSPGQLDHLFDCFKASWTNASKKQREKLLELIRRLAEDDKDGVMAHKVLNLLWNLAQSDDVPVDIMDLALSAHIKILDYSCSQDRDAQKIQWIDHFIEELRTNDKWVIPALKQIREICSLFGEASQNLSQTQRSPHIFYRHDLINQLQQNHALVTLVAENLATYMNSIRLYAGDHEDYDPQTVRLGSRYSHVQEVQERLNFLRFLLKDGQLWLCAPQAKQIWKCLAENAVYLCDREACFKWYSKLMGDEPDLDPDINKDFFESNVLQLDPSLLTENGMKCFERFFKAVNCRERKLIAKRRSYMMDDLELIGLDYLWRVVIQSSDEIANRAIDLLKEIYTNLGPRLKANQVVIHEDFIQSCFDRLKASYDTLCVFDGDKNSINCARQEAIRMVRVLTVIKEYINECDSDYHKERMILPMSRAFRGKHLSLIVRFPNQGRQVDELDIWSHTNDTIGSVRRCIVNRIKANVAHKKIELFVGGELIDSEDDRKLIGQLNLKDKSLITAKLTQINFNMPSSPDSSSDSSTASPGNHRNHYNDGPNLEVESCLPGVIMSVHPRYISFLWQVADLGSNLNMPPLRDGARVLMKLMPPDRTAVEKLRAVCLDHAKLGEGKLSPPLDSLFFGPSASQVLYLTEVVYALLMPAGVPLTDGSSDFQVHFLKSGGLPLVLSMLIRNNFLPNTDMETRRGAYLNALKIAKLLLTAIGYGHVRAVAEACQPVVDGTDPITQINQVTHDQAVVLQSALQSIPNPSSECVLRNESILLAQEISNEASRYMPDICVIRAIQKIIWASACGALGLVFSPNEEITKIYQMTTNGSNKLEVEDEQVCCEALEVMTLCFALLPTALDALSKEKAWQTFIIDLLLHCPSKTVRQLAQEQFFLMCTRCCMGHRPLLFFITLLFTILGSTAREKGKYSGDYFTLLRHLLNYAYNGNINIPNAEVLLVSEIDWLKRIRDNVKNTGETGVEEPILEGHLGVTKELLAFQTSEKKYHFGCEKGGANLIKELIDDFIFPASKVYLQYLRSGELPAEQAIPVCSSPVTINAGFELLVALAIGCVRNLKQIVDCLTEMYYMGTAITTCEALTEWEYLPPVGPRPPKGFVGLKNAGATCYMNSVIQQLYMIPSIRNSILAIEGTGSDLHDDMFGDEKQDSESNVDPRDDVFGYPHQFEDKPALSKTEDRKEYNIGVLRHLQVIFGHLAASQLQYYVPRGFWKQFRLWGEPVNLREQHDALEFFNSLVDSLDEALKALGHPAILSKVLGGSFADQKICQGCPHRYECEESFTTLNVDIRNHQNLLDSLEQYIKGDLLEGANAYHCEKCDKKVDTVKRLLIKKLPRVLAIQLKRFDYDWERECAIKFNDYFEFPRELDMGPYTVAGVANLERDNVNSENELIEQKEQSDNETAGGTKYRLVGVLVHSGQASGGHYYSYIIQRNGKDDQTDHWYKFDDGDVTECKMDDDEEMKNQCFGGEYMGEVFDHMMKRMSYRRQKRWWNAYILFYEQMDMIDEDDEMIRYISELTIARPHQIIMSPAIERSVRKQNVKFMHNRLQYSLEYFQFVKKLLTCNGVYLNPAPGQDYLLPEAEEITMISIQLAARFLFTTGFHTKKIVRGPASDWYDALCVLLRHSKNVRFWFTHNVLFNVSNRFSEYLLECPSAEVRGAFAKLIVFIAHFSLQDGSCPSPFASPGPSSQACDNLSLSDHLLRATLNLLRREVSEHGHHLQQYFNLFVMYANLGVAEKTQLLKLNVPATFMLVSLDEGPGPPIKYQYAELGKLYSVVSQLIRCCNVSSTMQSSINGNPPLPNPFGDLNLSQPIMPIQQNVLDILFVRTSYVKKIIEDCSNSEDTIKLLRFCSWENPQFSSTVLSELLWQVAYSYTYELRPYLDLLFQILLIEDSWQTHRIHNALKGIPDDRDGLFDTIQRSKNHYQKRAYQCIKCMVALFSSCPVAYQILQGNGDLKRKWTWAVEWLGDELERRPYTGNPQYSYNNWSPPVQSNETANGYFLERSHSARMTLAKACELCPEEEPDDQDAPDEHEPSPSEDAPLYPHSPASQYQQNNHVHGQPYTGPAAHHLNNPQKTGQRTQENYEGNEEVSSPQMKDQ
How it was run: as §1

UniProt P51784 = molecular target: UniProt P51784
Sequence of UniProt P51784 (P51784 whole entry): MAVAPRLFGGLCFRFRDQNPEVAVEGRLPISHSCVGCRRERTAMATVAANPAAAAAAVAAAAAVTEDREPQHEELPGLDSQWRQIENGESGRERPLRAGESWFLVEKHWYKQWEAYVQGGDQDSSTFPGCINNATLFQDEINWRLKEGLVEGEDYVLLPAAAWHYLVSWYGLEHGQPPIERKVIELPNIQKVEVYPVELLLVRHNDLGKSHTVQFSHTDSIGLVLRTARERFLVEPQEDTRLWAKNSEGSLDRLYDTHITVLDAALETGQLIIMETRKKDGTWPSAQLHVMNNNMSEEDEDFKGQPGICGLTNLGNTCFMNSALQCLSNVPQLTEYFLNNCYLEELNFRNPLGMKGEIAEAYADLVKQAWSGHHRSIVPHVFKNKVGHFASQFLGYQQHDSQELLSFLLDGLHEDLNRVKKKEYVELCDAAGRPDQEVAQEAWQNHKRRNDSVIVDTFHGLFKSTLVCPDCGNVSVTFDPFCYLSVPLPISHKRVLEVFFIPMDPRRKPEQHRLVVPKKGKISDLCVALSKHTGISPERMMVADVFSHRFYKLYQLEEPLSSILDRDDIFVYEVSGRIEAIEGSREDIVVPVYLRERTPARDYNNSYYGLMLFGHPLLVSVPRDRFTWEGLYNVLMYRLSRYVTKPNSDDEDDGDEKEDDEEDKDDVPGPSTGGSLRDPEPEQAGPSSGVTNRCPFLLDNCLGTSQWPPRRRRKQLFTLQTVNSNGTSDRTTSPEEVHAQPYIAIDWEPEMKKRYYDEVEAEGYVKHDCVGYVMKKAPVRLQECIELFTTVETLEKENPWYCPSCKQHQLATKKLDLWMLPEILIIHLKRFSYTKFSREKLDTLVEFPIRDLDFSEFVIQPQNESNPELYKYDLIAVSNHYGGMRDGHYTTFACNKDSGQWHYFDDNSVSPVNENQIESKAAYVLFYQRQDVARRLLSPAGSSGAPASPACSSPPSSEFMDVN
How it was run: as §1

UniProt Q5T2D3 = molecular target: T1, UniProt Q5T2D3
T1 sequence (whole entry): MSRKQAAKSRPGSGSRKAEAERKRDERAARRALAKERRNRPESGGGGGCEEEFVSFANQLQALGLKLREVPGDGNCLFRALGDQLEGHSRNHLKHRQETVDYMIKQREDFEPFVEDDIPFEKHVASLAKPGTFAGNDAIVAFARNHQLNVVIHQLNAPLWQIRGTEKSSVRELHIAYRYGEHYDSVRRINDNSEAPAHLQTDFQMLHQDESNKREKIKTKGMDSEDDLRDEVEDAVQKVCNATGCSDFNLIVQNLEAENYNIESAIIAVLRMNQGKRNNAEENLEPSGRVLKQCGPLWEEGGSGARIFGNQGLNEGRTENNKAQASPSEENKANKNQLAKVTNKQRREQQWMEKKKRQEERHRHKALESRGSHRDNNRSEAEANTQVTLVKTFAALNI
How it was run: as §1

UniProt Q8TE49 = molecular target: T2, UniProt Q8TE49
T2 sequence (whole entry): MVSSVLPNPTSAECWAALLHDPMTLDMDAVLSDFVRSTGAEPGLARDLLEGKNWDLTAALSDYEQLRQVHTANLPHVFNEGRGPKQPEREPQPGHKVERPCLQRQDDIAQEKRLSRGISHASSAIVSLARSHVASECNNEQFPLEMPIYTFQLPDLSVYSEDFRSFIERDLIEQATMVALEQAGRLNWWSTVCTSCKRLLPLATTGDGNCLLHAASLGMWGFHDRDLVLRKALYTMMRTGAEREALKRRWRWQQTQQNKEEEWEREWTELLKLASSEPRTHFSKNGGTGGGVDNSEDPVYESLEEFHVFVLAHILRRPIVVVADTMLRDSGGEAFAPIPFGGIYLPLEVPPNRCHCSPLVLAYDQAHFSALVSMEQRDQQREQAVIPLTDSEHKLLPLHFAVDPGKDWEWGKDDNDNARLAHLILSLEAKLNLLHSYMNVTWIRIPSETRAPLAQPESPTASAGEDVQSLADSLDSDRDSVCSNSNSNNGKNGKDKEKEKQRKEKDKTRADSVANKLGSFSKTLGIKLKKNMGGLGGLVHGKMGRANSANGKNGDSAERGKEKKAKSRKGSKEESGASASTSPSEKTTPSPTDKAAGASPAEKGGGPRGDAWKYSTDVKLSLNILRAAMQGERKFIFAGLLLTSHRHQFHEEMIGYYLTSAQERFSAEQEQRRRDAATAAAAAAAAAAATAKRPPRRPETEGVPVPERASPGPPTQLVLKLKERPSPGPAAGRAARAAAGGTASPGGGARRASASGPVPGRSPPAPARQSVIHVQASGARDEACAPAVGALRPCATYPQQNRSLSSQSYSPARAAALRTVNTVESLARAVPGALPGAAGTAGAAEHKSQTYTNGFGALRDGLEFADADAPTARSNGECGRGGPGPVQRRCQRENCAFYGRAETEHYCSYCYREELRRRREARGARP
How it was run: as §1

UniProt Q9P2H5 = molecular target: T3, UniProt Q9P2H5
T3 sequence (whole entry): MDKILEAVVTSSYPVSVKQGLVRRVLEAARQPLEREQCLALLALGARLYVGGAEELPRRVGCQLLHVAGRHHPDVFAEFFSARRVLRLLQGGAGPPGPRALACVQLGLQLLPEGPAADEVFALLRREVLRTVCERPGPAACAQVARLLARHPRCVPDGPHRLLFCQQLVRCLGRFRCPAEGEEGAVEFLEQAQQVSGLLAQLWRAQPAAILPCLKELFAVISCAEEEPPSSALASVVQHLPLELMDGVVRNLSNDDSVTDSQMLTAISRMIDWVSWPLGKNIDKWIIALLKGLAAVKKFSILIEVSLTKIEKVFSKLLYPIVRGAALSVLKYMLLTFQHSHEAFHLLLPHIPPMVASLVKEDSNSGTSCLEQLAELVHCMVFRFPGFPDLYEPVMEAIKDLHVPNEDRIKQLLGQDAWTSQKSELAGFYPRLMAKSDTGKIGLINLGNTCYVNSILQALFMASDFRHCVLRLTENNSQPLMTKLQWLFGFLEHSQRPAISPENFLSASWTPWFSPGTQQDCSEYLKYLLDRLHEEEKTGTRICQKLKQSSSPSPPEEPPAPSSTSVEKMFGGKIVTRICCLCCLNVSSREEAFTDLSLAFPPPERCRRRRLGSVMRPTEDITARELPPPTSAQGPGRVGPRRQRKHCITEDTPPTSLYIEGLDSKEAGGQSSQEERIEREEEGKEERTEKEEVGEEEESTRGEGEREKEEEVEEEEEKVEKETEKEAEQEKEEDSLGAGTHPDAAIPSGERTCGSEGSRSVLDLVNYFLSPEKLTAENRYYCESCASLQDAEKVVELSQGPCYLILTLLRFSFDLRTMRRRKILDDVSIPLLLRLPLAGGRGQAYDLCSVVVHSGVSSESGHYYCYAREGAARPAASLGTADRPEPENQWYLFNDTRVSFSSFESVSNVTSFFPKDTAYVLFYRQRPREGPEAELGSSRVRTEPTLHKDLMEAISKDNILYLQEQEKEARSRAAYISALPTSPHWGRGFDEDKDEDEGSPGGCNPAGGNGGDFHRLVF
How it was run: as §1

UniProt Q9UGI0 = molecular target: T4, UniProt Q9UGI0
T4 sequence (whole entry): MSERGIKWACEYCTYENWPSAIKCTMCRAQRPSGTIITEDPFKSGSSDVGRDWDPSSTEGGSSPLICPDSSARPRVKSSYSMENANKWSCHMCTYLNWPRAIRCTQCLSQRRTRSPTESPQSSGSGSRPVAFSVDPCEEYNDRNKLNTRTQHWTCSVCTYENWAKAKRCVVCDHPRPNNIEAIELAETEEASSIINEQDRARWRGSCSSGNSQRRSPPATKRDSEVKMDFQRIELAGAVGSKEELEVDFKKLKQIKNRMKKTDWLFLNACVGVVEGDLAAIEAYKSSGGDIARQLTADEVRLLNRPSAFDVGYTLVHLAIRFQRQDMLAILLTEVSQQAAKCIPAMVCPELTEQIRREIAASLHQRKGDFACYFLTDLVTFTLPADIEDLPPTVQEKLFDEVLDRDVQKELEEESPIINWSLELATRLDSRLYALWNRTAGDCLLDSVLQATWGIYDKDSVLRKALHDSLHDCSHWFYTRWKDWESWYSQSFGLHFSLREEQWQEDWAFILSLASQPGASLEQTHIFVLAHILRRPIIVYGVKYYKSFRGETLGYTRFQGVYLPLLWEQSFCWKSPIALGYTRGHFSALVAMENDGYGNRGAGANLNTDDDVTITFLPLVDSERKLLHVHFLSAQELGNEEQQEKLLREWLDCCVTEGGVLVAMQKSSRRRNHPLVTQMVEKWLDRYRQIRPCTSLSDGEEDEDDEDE
How it was run: as §1

YOD1 = molecular target: T5, YOD1 (UniProt Q5VVQ6)
T5 sequence (whole entry): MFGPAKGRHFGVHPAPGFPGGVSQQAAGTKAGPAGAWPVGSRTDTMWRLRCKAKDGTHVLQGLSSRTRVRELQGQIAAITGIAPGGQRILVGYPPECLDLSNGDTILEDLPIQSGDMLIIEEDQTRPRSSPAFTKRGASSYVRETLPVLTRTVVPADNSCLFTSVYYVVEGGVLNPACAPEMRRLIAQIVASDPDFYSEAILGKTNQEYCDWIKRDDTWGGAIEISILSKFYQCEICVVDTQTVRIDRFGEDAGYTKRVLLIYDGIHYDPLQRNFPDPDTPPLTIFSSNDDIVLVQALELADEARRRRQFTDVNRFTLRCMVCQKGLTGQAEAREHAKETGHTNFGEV
How it was run: as §1

Measured: log2 ratio of Biotin-Ahx-Ub-VS probe labelling

O=C(CCl)N1CCOC2(CCC2)C1
inactive: USP9X 0.105 | UniProt O00487 -0.0639 | UniProt O00507 0.31 | UniProt P51784 0.244 | UniProt Q5T2D3 0.00991 | UniProt Q8TE49 -0.696 | UniProt Q9P2H5 0.0475 | UniProt Q9UGI0 -0.71 | YOD1 0.154
